Source: PubChem BioAssay (National Center for Advancing Translational Sciences (NCATS))
Shown are actives, neighbours in structure and some others; about 8.8% of the full set was active somewhere.
IL-1B inflam inh – qHTS for Inhibitors of Inflammasome Signaling: IL-1-beta AlphaLISA Primary Screen; actives 4.7% (n = 360,000); THP-1 LPS/ATP IL-1B secretion, AlphaLISA, 16 h; active compounds read low; activity change, % at 57.5 µM; in the data active means activity change below about -50%; inconclusive means mostly about -30% to -49%
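THP-1 cells pretreated 1 hr with compounds (up to 57.5 uM final), then stimulated with LPS (250 ng/mL final) plus ATP (1.25 mM final); secreted IL-1B measured by AlphaLISA after 16 hr, decreased signal indicating inhibition.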
HT1080 IDH1KD tx – qHTS for induction of synthetic lethality in tumor cells producing 2HG: qHTS for the HT-1080-IDH1KD cell line. AID 686971, 2013. actives 2% (n = 360,000). HT-1080 IDH1 knockdown viability, ATP luminescence, 48 h. Potency, µM (titrated, usually from 46.1 µM), for the others: top-dose activity, negative = toxicity, usual class: cytotoxic;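 further: potency means the concentration at half of the fitted maximal effect; 0% = DMSO wells and -100% = cell-free medium wells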
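Luminescent ATP read-out (CellTiter-Glo, 10 min at room temperature) after 48 h compound exposure at 37 °C gave viability of IDH1-knockdown HT-1080 cells. Activity was normalised to DMSO and cell-free wells, then fitted as concentration-response curves.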
KB-3-1 tox – qHTS assay for MDR1-selective chemotherapeutics: Primary screen using the parental adenocarcinoma cell KB-3-1; KB-3-1 viability, CellTiter-Glo ATP luminescence, 72 h; Potency, µM (titrated, usually from 46.1 µM), most hits filed as cytotoxic; actives 1.4% (n = 400,000); AID 1347075, 2019; further: potency means the concentration at half of the fitted maximal effect; nearly all actives have a fitted effect of over 60% in size
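72 h, 37 °C compound treatment of KB-3-1 parental cells; CellTiter-Glo added, 10 min, luminescence read. Data corrected against DMSO-only plates and normalized before curve fitting.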
KB-V1 cytotox – qHTS assay for MDR1-selective chemotherapeutics: Primary screen using the drug-selected MDR subline cells KB-V1; KB-V1 MDR cells viability, CellTiter-Glo, 72 h; Potency, µM (highest dose often 46.1 µM), usual class: cytotoxic; actives 3.4% (n = 400,000); AID 1347076, 2019; further: potency means the concentration at half of the fitted maximal effect; nearly all actives have a fitted effect of over 60% in size
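Compound-treated KB-V1 multidrug-resistant cells, 72 h, 37 degrees C; viability by CellTiter-Glo. Fitted qHTS curves give the values.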
HT1080NT lethal – qHTS for induction of synthetic lethality in tumor cells producing 2HG: qHTS for the HT-1080-NT fibrosarcoma cell line; HT-1080-NT fibrosarcoma viability, CellTiter-Glo ATP luminescence, 48 h; Potency, µM (highest dose often 46.1 µM), without a hit: at the highest dose activity, negative = less viability, most hits filed as cytotoxic; actives 1.6% (n = 360,000); AID 686970, 2013;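 further: NT is the 2HG producing partner of a matched IDH1 knockdown line; potency means the concentration at half of the fitted maximal effect; 0% = DMSO-treated cells and -100% = media-only wells without cells; nearly all actives have a fitted effect of over 55% in size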
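Fibrosarcoma NT cells, 750 per well in 5% FBS RPMI, were exposed to compound for 48 hours. Viability: CellTiter-Glo luminescence.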
Active calls of the source: *; i = inactive; ? = inconclusive; · = not tested or not shown; [ ] = dose if it differs, or a comment. Unless noted, the call rests on the fitted dose curve; in most records, active means well fitted curve in the direction sought with a large enough effect; inconclusive means small, poorly fitted or top-dose-only effect, or another doubt; inactive means no such curve, though single readings can be large; an effect the other way counts as inactive or inconclusive. Unless noted, on the % scale 0 is the no-effect control and ±100 the full control effect.

SMILES | IL-1B inflam inh | HT1080 IDH1KD tx | KB-3-1 tox | KB-V1 cytotox | HT1080NT lethal
O=[N+]([O-])c1cnn(-c2nc(-c3ccccc3)cc(C(F)(F)F)n2)c1 | 11 | 10% | i | i | 13%
CCc1ccc(NC(=O)CN(c2ccccc2)S(=O)(=O)N(C)C)cc1 | -17 | -3% | i | i | -15%
Cc1ccc2sc(N(CCCN(C)C)C(=O)c3nc4ccccc4s3)nc2c1C | -29 | 21µM* | ? | ? | ?
O=C(/C=C/c1cn(CC(O)CN2CCCCC2)c2ccccc12)c1ccccc1 (stereo not given) | -87* | 16µM* | i | i | ?
O=C(CCCN1C(=O)/C(=C/c2ccccc2Cl)SC1=S)Nc1ccccn1 | -81* | 5% | i | ? | -2%
CCNC(=O)CC1C(=O)N(c2ccc(F)cc2)C(=O)N1CCOC (stereo not given) | · | · | i | i | ·
Cc1ccc2nc(SCC(=O)OCc3ccccc3)nc(=O)n2c1 | -56* | -7% | i | i | -17%
COc1ccc(-c2c/c(=N\c3nc(-c4ccccc4)c(C)s3)c3ccccc3o2)cc1O | 18 | 5.8µM* | 5.2µM* | 5.8µM* | 5.8µM*
COc1ccc(NC(=O)CN(C)C(=O)c2cccc(S(=O)(=O)N3CCCc4ccccc43)c2)cc1 | 9 | -9% | i | i | -1%
Cc1ccc(CN2C(=O)C(C)Sc3ccc(C#N)cc32)cc1 (stereo not given) | 20 | -8% | i | i | -16%
O=C(C(=O)N1CCN(Cc2ccc3c(c2)OCO3)CC1)c1c[nH]c2ccccc12 | 24 | -11% | i | i | -3%
Cc1cc(F)ccc1S(=O)(=O)Nc1nc2ccccc2nc1Cl | -51* | -9% | ? | i | -9%
COc1ccc2cc3cc(C(=O)Nc4cc(C)c(Cl)cc4OC)oc3nc2c1 | · | · | i | ? | ·
C=CCN(C(=O)c1csnn1)C(C(=O)NCc1ccc(F)cc1)c1cccs1 (stereo not given) | -13 | -6% | i | ? | -4%
O=C(Nc1nc(-c2ccccc2)cs1)c1ccc(=O)[nH]c1 | -13 | -18% | ? | 18µM* | ?
CC(C)NC(=O)CSc1nnc(-c2ccc(C(C)(C)C)cc2)n1C | 2 | -22% | i | 26µM* | -10%
CC(C)c1ccc(NC(=O)N2CCc3ccccc3C2)cc1 | -59* | -26% | i | i | 0%
NS(=O)(=O)c1ccc(NC(=S)NC(=O)c2cccs2)cc1 | -17 | 6% | i | i | 8%
NNC(=O)c1cnn(Cc2ccccc2)c1N | 21 | ? | i | ? | -14%
Cc1ccc2cc(CN(CCN(C)C)C(=O)Nc3ccc(Cl)cc3)c(=O)[nH]c2c1 | · | -2% | ? | ? | ?
COc1cc2sc3cc(NCc4ccc5c(c4)OCO5)ccc3c(=O)c2cc1OC | -22 | 4% | i | i | -4%
CCNC(=S)N(CCc1c(C)[nH]c2ccc(C)cc12)Cc1cccs1 | -53* | ? | i | ? | ?
CCOC(=O)C1(C)CCCN(C(=O)c2c(F)cccc2F)C1 (stereo not given) | 9 | 1% | i | i | ?
c1ccc(COC(CN2CCCCCC2)CN2CCCCCC2)cc1 | -19 | -7% | i | ? | -5%
COc1ccc(NC(=S)c2ccccc2)cc1 | -82* | 7% | i | i | 3%
SMILES | IL-1B inflam inh | HT1080 IDH1KD tx | KB-3-1 tox | KB-V1 cytotox | HT1080NT lethal
Cc1cc(C)c2cc(CN(CCN3CCCC3)C(=O)Nc3ccc(F)cc3)c(=O)[nH]c2c1 | -80* | 18µM* | ? | i | ?
COc1cc(NC(=O)Cc2noc3ccccc23)cc(OC)c1OC | · | · | i | i | ·
CC(C)(C)CC(C)(C)c1ccc(O)c(CN2CCN(CCC#N)CC2)c1 | -57* | -21% | i | ? | 8%
CCCCN(CCCC)c1ccc(/C=C/c2ccnc3ccccc23)cc1 | · | · | i | ? | ·
Clc1ccc(-n2nnnc2Sc2ncnc3sccc23)cc1 | -120* | ? | ? | ? | 21µM*
COc1cc(/C=C/C(=O)OCC(=O)N2CCC(Cc3ccccc3)CC2)ccc1O | -70* | ? | i | i | -29%
CCn1nc([N+](=O)[O-])c(C(C#N)c2nc3ccccc3n2C)c(Cl)c1=O (stereo not given) | -94* | ? | i | i | ?
Cc1ccc(-n2c(C)nnc2SCC(=O)N(C)C2CCS(=O)(=O)C2)cc1 (stereo not given) | -5 | 16% | i | i | 6%[9.24 µM]
COc1ccc(NC(=O)c2cc3c([nH]c4ccccc43)c(C)n2)cc1 | ? | 1% | i | i | 13%
C/C(=N\NC(=O)Cc1ccccc1)c1cccs1 | -5 | -6% | i | i | 2%
COC(=O)c1c(NC(=O)c2nc(SCc3cccc(C)c3)ncc2Cl)sc2c1CCCC2 | · | · | i | i | ·
COc1ccc(CNC(=O)COC(=O)/C=C/c2cccc(Br)c2)cc1OC | 13 | 20% | i | i | 5%
CCOc1ccccc1NC(=O)C(OC(=O)c1ccccc1O)c1ccccc1 (stereo not given) | -12 | 11% | i | 12µM* | 8%
CCCCC(=O)Oc1c(S(=O)(=O)c2ccccc2)c(C)nn1C(C)(C)C | -77* | ? | i | i | ?
Nc1nc(-c2c(Cl)cccc2Cl)no1 | ? | 15% | i | i | 15%
O=C(C1=NNCC1c1ccccc1)C1OC1c1ccccc1 (stereo not given) | -89* | -18% | i | i | -2%
CCCC(=O)Nc1cc(C)c(NC(=O)c2ccco2)cn1 | -8 | 9% | i | i | 19%
CN(CC(=O)Nc1cccc(F)c1)C(=O)CCCN1C(=O)c2cccc3cccc(c23)C1=O | -65* | -9% | i | ? | -10%
C#CCN(C[C@@H]1[C@@H](OC(=O)Nc2cccs2)[C@@H](OC(=O)Nc2cccs2)Cn2c(=O)n(CCCCCC)c(=O)n21)S(=O)(=O)c1ccc(C)cc1 | -6 | -10% | i | i | -2%
CCc1cc(C(=O)OC)c(NC(=O)c2cc(Br)cs2)s1 | 3 | 0% | i | 16µM* | 14%
COC(=O)C1=C(C)NC(C)=C(C(=O)OC)C1c1ccc(OC(=O)c2oc3ccccc3c2C)c(OC)c1 | 0 | -23% | i | i | -15%
